Screen size: about 31,000 sequences; about 1,400 (4.5%) were called active. This is one part of a sample in which actives are shown more often than they occur. Unmarked numbers belong to inactive results.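 How the source made its calls: active means median seed-adjusted z-score above 1 or below -1; inactive means the rest.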

A short description of this test: Novel Modifiers of Survival Motor Neuron (SMN) Protein: Gene Identification via Genome-wide siRNA Screen.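 Further: luminescence tracks full-length SMN protein made from the SMN2 reporter.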 The following applies: HEK293T SMN2-luciferase reporter, siRNA knockdown, 72 h; actives lie on both sides. In outline:
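HEK293T cells stably expressing an SMN2 splicing/cDNA-luciferase reporter were reverse-transfected with a druggable-genome siRNA library and read by luminescence at 72 hours; hits defined by MAD score above 1.0 or below -1.0.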
For GACUACCAGUUGAUCAUGUTT against TTBK1, the median seed-adjusted z-score is 0.00054.

Turning to CGGUCACAAUUUGCGCUGATT against ST8SIA3, the median seed-adjusted z-score was -0.848.

For UGAACGCAGUCAUCCGGAATT against MAPK15, the median seed-adjusted z-score was 0.0724.

Turning to CAGUGUCCAUGUACCUCUUTT against SLC37A4, the median seed-adjusted z-score was -0.00202.

For CAUUCACCACAAUAGCUAUTT against GPR1, the median seed-adjusted z-score is 0.0609.

On to GGGUAACCACUGACAUUCATT against SUPT5H, for which the median seed-adjusted z-score is -4.02 (active).

In the case of ACAUCCGAGUUUAUCCUGATT against SFRS9, the median seed-adjusted z-score is -0.144.

Turning to GGUUUGUGAAAGCAUAUAATT against FMNL2, the median seed-adjusted z-score is 0.293.

As to AAGUGGGAGUUACAUUAAATT against DLGAP2, the median seed-adjusted z-score is 0.295.

For the sequence CAGUCUUACUGGGAACAAUTT against TGDS, the median seed-adjusted z-score was -0.196.

Turning to GAUACUAGCUAUUUUGACATT against MAST2, the median seed-adjusted z-score is 0.27.

GGAUGUUAGUAAACUCUCUTT against PSMA4: the median seed-adjusted z-score was 0.

In the case of GGGCCGAACUGAAAUACGATT against FGD2, the median seed-adjusted z-score is 0.0293.

For CAACUGCAAGAGGACUGUATT against SLC10A4, the median seed-adjusted z-score is 0.069.

As for GGACGAGCCUCAUGAAUGATT against SEC11B, the median seed-adjusted z-score is 1.04 (active).

Turning to CAUUUAUGACAAUCGGAUATT against OGT, the median seed-adjusted z-score was 0.411.

For GAGACGAGGAGGAAACUUUTT against DDX27, the median seed-adjusted z-score was -0.131.

GCACAUGUUUGGAGGAUUUTT against ZNRF2: the median seed-adjusted z-score is 0.

With CCACGUGUUUCAAAGCAGATT against GPR172B, the median seed-adjusted z-score was 0.184.

Consider GCUAUGGUGCUGUCGCUUATT against RHOXF2, for which the median seed-adjusted z-score was -0.331.

Regarding GGCUGGACAGUAAUUCAGATT against ANGPTL4, the median seed-adjusted z-score is 1.37 (active).

For the sequence CCACAAAGACCGUCGCUUUTT against RHOBTB2, the median seed-adjusted z-score was -0.139.

As for AGCUCAACCGGUUUAAUAATT against SLC9A1, the median seed-adjusted z-score is 0.

Turning to CUAUUUUACCUUUACAAGATT against ALDH1A2, the median seed-adjusted z-score is 0.564.

As for GGGUCAUCAGUAGCAUUGATT against YWHAG, the median seed-adjusted z-score is 1.98 (active).

For the sequence CGAAGUUCAAGUAUAGGUATT against RAG1, the median seed-adjusted z-score was -1.35 (active).

For AUCCUUCCCUGAAUCAUCATT against KLRC2, the median seed-adjusted z-score is -0.472.

In the case of GACUCCCUGCUUUCAAUAATT against SALL2, the median seed-adjusted z-score is 0.504.

For GUGAUACUGUCAAAGGUCATT against ATF2, the median seed-adjusted z-score is 0.424.

Regarding CGGGAGAAGUCCUACCUGUTT against KIF19, the median seed-adjusted z-score was 0.342.

As for UGCUGUUCGUGGAUUUCAATT against CDX4, the median seed-adjusted z-score is 0.181.

As for CGUGGAAUACUAGAGCAAATT against ACTL6A, the median seed-adjusted z-score is 1.11 (active).

Turning to CACUAUCUAUUCCACCUUUTT against HTR1A, the median seed-adjusted z-score is 0.

Take GACAGAAGAUCAAUAUGAATT against ETS2: the median seed-adjusted z-score was 0.636.

For the sequence GAAUAAGUGACUAUCCAAATT against SENP2, the median seed-adjusted z-score was 0.

For GGCUUAUGGAGGACCCUAUTT against NCOR1, the median seed-adjusted z-score was 0.0767.

In the case of AGGGCACAUUCACCAGUGATT against GCG, the median seed-adjusted z-score was -1.18 (active).

With CCACAGUUCCUGUCAUGUUTT against ACMSD, the median seed-adjusted z-score is 0.

As for GCACGACUGUUACUGGACUTT against POLRMT, the median seed-adjusted z-score was 0.0812.

As to GCCUGAGACCAAAAACAGATT against SLC2A9, the median seed-adjusted z-score is 0.216.

As to CAGUGAGGCUGUUCUCGAATT against LIMCH1, the median seed-adjusted z-score is 0.125.

Take CCUUCUCCGUGAUUGAGGATT against LGI4: the median seed-adjusted z-score is -0.239.

For AGAGUGACCUGAUUGAGCATT against CSNK2B, the median seed-adjusted z-score is -1.62 (active).

For GCAACGGGUUUGGAGUCAATT against KRT75, the median seed-adjusted z-score is 0.0773.

In the case of GAACUUAGACCAACUUUAATT against COX5A, the median seed-adjusted z-score was -0.348.

For GGACGUGACUUACAUAGUUTT against PRLR, the median seed-adjusted z-score is 0.394.

Take CCGUAUUUCUAGUUCCCUUTT against ZNF442: the median seed-adjusted z-score was 1.06 (active).

For the sequence GGUCACCACCAAAUACGUUTT against B4GALNT2, the median seed-adjusted z-score is -0.174.

For GGCGAACUGUUUUAGAAGATT against CCNB2, the median seed-adjusted z-score is 0.0328.

On to CCAUGAGUGUGACUCUCAATT against ZNF599, for which the median seed-adjusted z-score is 0.0896.

Turning to CCGAGAGUAUGUCGACUUATT against CBFB, the median seed-adjusted z-score was -0.0379.

Consider GCGAGUAGAUAAUAUCGAATT against MAP3K5, for which the median seed-adjusted z-score was -0.285.

As to GGCUCGAGAUUUAUACGAUTT against HECTD1, the median seed-adjusted z-score was -0.0588.

As for CGCGCAACAUCGUCAAGUATT against LPHN1, the median seed-adjusted z-score was -1.03 (active).

For GCAAGGACCCAACAACCAATT against TTC9, the median seed-adjusted z-score is -0.173.

For the sequence CAUCCCUUGUAAUUCACAATT against ZNF702, the median seed-adjusted z-score was 0.204.

As to CAGAUGUUAUGGAUAUAAUTT against L2HGDH, the median seed-adjusted z-score is -0.346.

Turning to GAGCUGACUUCGGAACUAATT against LCN2, the median seed-adjusted z-score was 0.123.

With CGGCCGAAGUAGUAAAAGATT against ADA, the median seed-adjusted z-score is -0.242.

Regarding CUGUGGUCUCUGUCUCUUATT against GPR75, the median seed-adjusted z-score was 0.

In the case of GGAGCGGAAUGAACUCAAATT against RILP, the median seed-adjusted z-score was 0.503.

In the case of CCUGUAGAUUUGUCAACUATT against RANBP2, the median seed-adjusted z-score is 1.53 (active).

For the sequence GAAAAACGAUGUAAGCAAUTT against ADH1A, the median seed-adjusted z-score was 0.624.

Turning to GCUCGUAAGUUGGUGAUCATT against TPM3, the median seed-adjusted z-score is 0.111.

AGAUUGUCCUCAACUUCAATT against NRP2: the median seed-adjusted z-score was 0.477.

For the sequence CUGCCGAACUUUUAAACAATT against MCHR2, the median seed-adjusted z-score was -0.658.

With CGAGUGUCUUCACUACAAATT against IL3RA, the median seed-adjusted z-score is -0.951.

For GAGUAUUCUGAGUACAUGATT against ZFP42, the median seed-adjusted z-score is -0.537.

For the sequence GCUAACUACCAAGUCCUAATT against SLC8A1, the median seed-adjusted z-score was 0.221.

In the case of AGGUGUUCAUCGGCGUAAATT against GRHL3, the median seed-adjusted z-score is -0.0434.

With CAGUGUGGCUGACAACUUATT against SERTAD1, the median seed-adjusted z-score was 0.376.

For the sequence GGAUCCAGCUUUUCCUCGATT against ABCC10, the median seed-adjusted z-score was -1.56 (active).

Consider GGGAAGAUAUUUGUCAGCATT against PLXNA2, for which the median seed-adjusted z-score is 0.308.

Take AGACCGAACUGGUUUCGCUTT against CDKN2C: the median seed-adjusted z-score was -0.0789.

With GUCUAUCUCUUGUCUAAAATT against HYAL4, the median seed-adjusted z-score was -0.236.

As for GUAUCAAUCUUUGCGGAUATT against KL, the median seed-adjusted z-score is -0.267.

As to GGAACUCGUGCAUCUCCAATT against CD93, the median seed-adjusted z-score is -0.0879.

With CUCUAACUAUGAUCUCGUUTT against CDS1, the median seed-adjusted z-score was 0.0208.

For GGAGAAUGCCGAAGAGGAATT against POLR2F, the median seed-adjusted z-score is -3.52 (active).

Take GCAUGAGGUUCACCACCAATT against FIBCD1: the median seed-adjusted z-score is -0.0249.

CAGUGGGAACGACAACUUUTT against HNRPA1P4: the median seed-adjusted z-score was -0.906.

As to GGGAAGAUCCUGUACAUCUTT against PER2, the median seed-adjusted z-score was -0.113.

As to GUUUCGGACCUAUCUCUGATT against RBM3, the median seed-adjusted z-score was 0.0539.

Consider CAAGCUACGUAGAGAUCUATT against KIFC1, for which the median seed-adjusted z-score was 0.0417.

For the sequence GCAUGUACCAGGUUCAGUATT against LRFN1, the median seed-adjusted z-score is 0.605.

In the case of CCAGCAUGGUUACUACGAATT against TRAIP, the median seed-adjusted z-score was -0.018.

In the case of CACCUGAAGUAAAUCGGAUTT against SF3B14, the median seed-adjusted z-score was -1.26 (active).

For GGAUGAUUUAGAAUUGUCATT against ATP6V0C, the median seed-adjusted z-score was -0.389.

CAACCUCACUGACCGGCAATT against HOXD11: the median seed-adjusted z-score was -0.185.

As to AGAGUGUGCCGGUUACCCATT against CD8B, the median seed-adjusted z-score is 0.174.

In the case of CGGAUUGUCUAUUGCAUCATT against CALCRL, the median seed-adjusted z-score was 0.28.

Turning to GAUAGAUCGUUUUAAGAGATT against MST4, the median seed-adjusted z-score is 0.343.

Consider GGACGAGAAUGGGAAGAUUTT against ARD1A, for which the median seed-adjusted z-score is -1.05 (active).

As to CGCUGUUCAAUGAACUAUATT against GBA2, the median seed-adjusted z-score is 0.143.

Consider GGAUGUUCGUCAUAUUGAATT against IRAK3, for which the median seed-adjusted z-score was 0.155.

For the sequence GAUCCGUUCUGAUUAGUGATT against EZH1, the median seed-adjusted z-score was 0.268.

In the case of CAGUGUAAUUAGGCAACUATT against MYO3A, the median seed-adjusted z-score is 0.0776.

In the case of CACGCAGAGUUACCGAAAATT against SPEN, the median seed-adjusted z-score is -1.69 (active).

Turning to UGAUGCCUGUGAUACACUATT against NEU1, the median seed-adjusted z-score is -0.425.

Turning to GAAGGAGCAGGAUUACCAATT against TMED4, the median seed-adjusted z-score is -0.895.

In the case of GCAGUUCCUAAAUUUCCGATT against SNX9, the median seed-adjusted z-score is 0.684.

For CCGUGUACGUGGAUGAUGATT against LPHN1, the median seed-adjusted z-score was -1.03 (active).

GGAUGACCAGGGUCUAUAATT against FMO4: the median seed-adjusted z-score is -0.359.

On to AGGACGGUGCAGUACAGAATT against ZBTB46, for which the median seed-adjusted z-score was 0.0546.

For the sequence GACCCAAAGCGGCAGCAAATT against KLRC2, the median seed-adjusted z-score was -0.472.

GUGUCGUACUCACAUCCAUTT against PTCH2: the median seed-adjusted z-score is -0.191.

UGAUCGCCUUGGUGAUUCATT against FOXH1: the median seed-adjusted z-score is 0.

Regarding GACCGGCCGUUCAGAAUGATT against RPUSD1, the median seed-adjusted z-score was 0.327.

The values are drawn from PubChem BioAssay AID1347426 (Functional Genomics Laboratory (NCATS/FGL), 2020).
